A short description of assay [1]: qHTS assay to test for compound auto fluorescence at 535 nm (green) in HEK293 cells (AID 720680). In general terms: Quantitative high-throughput screening tests each substance at several concentrations.
Assay [2] in a line: qHTS assay to test for compound auto fluorescence at 460 nm (blue) in HEK293 cell free culture (AID 720681). A digest of the protocol: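 Blue fluorescence (Ex 405/Em 460 nm, triamterene-equivalent) was read immediately after pin transfer of compound or DMSO into medium (DMEM, 10% FBS) without cells.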
Assay [3] can be described thus: qHTS assay to test for compound auto fluorescence at 535 nm (green) in HEK293 cell free culture (AID 720682). A digest of the protocol: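 No cells present: wells hold DMEM supplemented with 10% FBS, into which compound or vehicle is pinned. Green emission is then recorded (485 nm excitation, 535 nm emission) and scaled to fluorescein.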
The nature of assay [4]: qHTS assay to test for compound auto fluorescence at 590 nm (red) in HEK293 cell free culture (AID 720683). Summed up: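 Red-channel autofluorescence of compounds in culture medium (DMEM, 10% FBS), no cells, measured at 540/590 nm. Rose Bengal sodium is the reference fluorophore for equivalence.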
The nature of assay [5]: qHTS assay to test for compound auto fluorescence at 590 nm (red) in HepG2 cell free culture (AID 720684). Summed up:
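Plate contents were MEM with 10% FBS plus test compound or DMSO, no cells. Fluorescence was recorded with 540 nm excitation and 590 nm emission.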

A short description of assay [6]: qHTS assay to test for compound auto fluorescence at 460 nm (blue) in HepG2 cell free culture (AID 720685). Summed up:
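Compound (23 nL) or DMSO pinned into cell-free MEM with 10% FBS; blue fluorescence read at 405/460 nm excitation/emission, expressed as auto-fluorescence equivalency to triamterene.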

Assay [7] can be described thus: qHTS assay to test for compound auto fluorescence at 535 nm (green) in HepG2 cell free culture (AID 720686).
Assay [8] in a line: qHTS assay to test for compound auto fluorescence at 460 nm (blue) in HepG2 cells (AID 720687). Summed up: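 Blue-channel autofluorescence (Ex/Em 405/460 nm, triamterene-equivalent) was measured after 1 hr compound exposure at 37 C, 5% CO2. Cells were HepG2, plated overnight at 37 C in MEM plus 10% FBS.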
The target in assay [9] is Glucocorticoid receptor (Homo sapiens) (UniProt P04150). Description: qHTS assay to identify small molecule agonists of the glucocorticoid receptor (GR) signaling pathway (AID 720691; active means well fitted activation curve with a large enough effect in the signal ratio in the repeat runs, not every such curve was filed as active; the % refers to the signal ratio). Summed up:
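Reporter read-out: fluorescence intensity following 2 h room-temperature LiveBLAzer B/G FRET substrate loading. Prior step: GR-bla HeLa cells held 4 h, then treated 18 h at 37 C.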

The target is the same in assay [10]. In words: qHTS assay to identify small molecule antagonists of the glucocorticoid receptor (GR) signaling pathway (AID 720692; active means well fitted inhibition curve with a large enough effect in the signal ratio in the repeat runs, not every such curve was filed as active; the % refers to the signal ratio). Summed up:
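Dexamethasone (5 nM final) stimulated a stably integrated GRE-beta-lactamase reporter in HeLa cells during 18 h co-incubation with compounds; signal was quantified as fluorescence intensity of B/G FRET substrate after 2 h.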

Assay [11] in a line: qHTS assay to identify small molecule antagonists of the glucocorticoid receptor (GR) signaling pathway - cell viability counter screen (AID 720693). Further: nearly all actives have a fitted effect of over 55% in size.
The nature of assay [12]: qHTS assay for identifying genotoxic compounds that show differential cytotoxicity against isogenic chicken DT40 cell lines with known DNA damage response pathways - wild type cell line (AID 743012). Further: nearly all actives have a fitted effect of over 60% in size. Summed up:
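Using parental DT40 (300 cells/well), compounds delivered in DMSO incubate 40 h at 37 C/5% CO2. CellTiter-Glo reagent then stands 30 min at room temperature, and luminescence gives cell viability.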

The nature of assay [13]: qHTS assay for identifying genotoxic compounds that show differential cytotoxicity against isogenic chicken DT40 cell lines with known DNA damage response pathways - Rad54/Ku70 mutant cell line (AID 743015). Further: nearly all actives have a fitted effect of over 60% in size.
A short description of assay [14]: qHTS assay to identify small molecule antagonists of the androgen receptor (AR) signaling pathway - cell viability counter screen (AID 743033; further: nearly all actives have a fitted effect of over 45% in size).
Assay [15] is described as follows: qHTS assay to identify small molecule antagonists of the androgen receptor (AR) signaling pathway using the MDA cell line - cell viability counter screen (AID 743041; further: nearly all actives have a fitted effect of over 45% in size). A digest of the protocol: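 R1881-driven MDA-kb2 AR-luc cells, 3,000/well, were dosed with library compounds for 16 h; cell health came from CellTiter-Fluor fluorescence in the reporter wells.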

A short description of assay [16]: qHTS assay to identify small molecule antagonists of the thyroid receptor (TR) signaling pathway - cell viability counter screen (AID 743064). Further: nearly all actives have a fitted effect of over 50% in size. A digest of the protocol: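 Rat GH3 pituitary tumor cells stably expressing two TR response elements driving luciferase were plated, rested 4 h, then dosed with library compounds and T3 (1 nM final). After 23.5 h at 37 °C, CellTiter-Fluor was added for 30 min and fluorescence recorded.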

Assay [17] is described as follows: qHTS assay for identifying genotoxic compounds that show differential cytotoxicity against isogenic chicken DT40 cell lines with known DNA damage response pathways - Rev3 mutant cell line (AID 743014). Further: nearly all actives have a fitted effect of over 55% in size. Further: potency means the concentration at half of the fitted maximal effect.
In assay [18] the target is Androgen receptor (Homo sapiens) (UniProt P10275). Description: qHTS assay to identify small molecule antagonists of the androgen receptor (AR) signaling pathway (AID 743035; active means well fitted inhibition curve with a large enough effect in the signal ratio in the repeat runs, not every such curve was filed as active; the % refers to the signal ratio). Summed up:
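Using qHTS, AR-UAS-bla GripTite HEK293 cells received compound, then R1881, and were cultured 16 h at 37C/5% CO2 before a 2 h room-temperature LiveBLAzer B/G FRET substrate step and fluorescence measurement.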

Assay [19] shares this target. In words: qHTS assay to identify small molecule agonists of the androgen receptor (AR) signaling pathway using the MDA cell line (AID 743040; further: nearly all actives have a fitted effect of over 20% in size). A digest of the protocol: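 After a 5 h incubation at 37C and 0% CO2, MDA-kb2 reporter cells were dosed with compounds in DMSO and kept 16 h under the same conditions. Luciferase activity was then read as luminescence with ONE-Glo.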

The target is the same in assay [20]. Description: qHTS assay to identify small molecule antagonists of the androgen receptor (AR) signaling pathway using the MDA cell line (AID 743042; further: nearly all actives have a fitted effect of over 55% in size). A digest of the protocol:
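Antagonist mode: compounds plus R1881 agonist added to MDA-kb2 AR-luc cells, incubated 16 h at 37C. Luciferase reporter luminescence quantified, with multiplexed CellTiter-Fluor readout for cell viability.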

Molecules are shown by their SMILES. Values without a mark were called inactive. Records with an inconclusive call do not appear. Active and inactive are the calls of the source. Unless noted, the call rests on the fitted dose curve; in most records, active means well fitted curve in the direction sought with a large enough effect in the repeat runs; inconclusive means weak or mixed curves; inactive means no such curve, though single readings can be large; an effect the other way counts as inactive or inconclusive.

17 compounds from PubChem BioAssay (Tox21) can be followed below.
On the % scale 0 is the no-effect control and ±100 the full control effect.

Androgen receptor (Homo sapiens), sequence (P10275 whole entry, looked up): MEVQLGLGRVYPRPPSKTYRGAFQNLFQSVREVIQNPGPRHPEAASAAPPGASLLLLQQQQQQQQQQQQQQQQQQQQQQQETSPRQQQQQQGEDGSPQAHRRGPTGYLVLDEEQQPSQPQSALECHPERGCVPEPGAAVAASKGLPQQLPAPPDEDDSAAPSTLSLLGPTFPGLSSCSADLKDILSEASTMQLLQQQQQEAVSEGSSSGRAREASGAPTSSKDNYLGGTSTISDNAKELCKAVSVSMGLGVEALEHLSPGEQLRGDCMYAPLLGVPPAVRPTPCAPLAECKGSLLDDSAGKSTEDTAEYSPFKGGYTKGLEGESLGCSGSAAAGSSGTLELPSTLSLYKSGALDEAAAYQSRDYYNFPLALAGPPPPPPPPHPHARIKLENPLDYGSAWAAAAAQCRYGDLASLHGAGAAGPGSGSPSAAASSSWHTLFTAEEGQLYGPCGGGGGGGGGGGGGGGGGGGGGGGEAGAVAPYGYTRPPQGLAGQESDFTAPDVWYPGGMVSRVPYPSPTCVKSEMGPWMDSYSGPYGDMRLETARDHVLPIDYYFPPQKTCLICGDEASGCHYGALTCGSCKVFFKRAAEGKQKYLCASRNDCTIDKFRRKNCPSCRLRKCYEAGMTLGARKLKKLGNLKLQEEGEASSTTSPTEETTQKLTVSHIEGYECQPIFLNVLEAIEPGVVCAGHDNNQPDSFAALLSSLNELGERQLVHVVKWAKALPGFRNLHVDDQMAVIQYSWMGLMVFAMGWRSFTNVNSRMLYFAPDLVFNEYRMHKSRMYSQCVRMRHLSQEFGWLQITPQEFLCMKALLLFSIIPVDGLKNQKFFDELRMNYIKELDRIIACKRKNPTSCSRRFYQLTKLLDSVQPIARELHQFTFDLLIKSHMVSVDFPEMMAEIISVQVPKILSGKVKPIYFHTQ
Glucocorticoid receptor (Homo sapiens), sequence (P04150 whole entry, looked up): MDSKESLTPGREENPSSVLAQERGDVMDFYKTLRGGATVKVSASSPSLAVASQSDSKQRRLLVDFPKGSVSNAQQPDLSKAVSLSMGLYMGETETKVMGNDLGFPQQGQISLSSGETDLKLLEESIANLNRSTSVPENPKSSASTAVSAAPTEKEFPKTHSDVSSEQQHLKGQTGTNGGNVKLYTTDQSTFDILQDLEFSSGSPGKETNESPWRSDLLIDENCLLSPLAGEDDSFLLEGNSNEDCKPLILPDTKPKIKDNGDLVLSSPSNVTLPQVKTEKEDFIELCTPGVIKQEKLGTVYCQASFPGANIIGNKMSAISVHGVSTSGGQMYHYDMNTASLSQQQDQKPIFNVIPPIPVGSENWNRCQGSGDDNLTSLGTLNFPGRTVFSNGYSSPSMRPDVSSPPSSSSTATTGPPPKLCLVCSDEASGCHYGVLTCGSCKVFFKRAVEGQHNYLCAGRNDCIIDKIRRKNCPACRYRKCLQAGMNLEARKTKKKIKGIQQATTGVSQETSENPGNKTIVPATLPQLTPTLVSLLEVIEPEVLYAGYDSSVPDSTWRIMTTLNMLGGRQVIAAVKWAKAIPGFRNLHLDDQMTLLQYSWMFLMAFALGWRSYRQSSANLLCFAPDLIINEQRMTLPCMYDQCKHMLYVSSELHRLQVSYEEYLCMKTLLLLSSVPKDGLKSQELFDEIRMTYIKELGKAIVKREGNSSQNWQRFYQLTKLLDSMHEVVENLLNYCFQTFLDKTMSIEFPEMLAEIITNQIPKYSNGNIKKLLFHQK

`Nc1ccc(C(=O)NCC(=O)O)cc1`: the fluorescence, % of fluorescein in assay [1] was -0.0255% [at 18.6 µM]. Also, the fluorescence, % of fluorescent control in assay [2] was 0.0205% [at 18.6 µM]; in [4], -0.0926% [at 18.6 µM]; in assay [6] it was -0.124% [at 18.6 µM]; in assay [8], -0.0546% [at 18.6 µM]. In [3], the activity change was -0.0258% [at 18.6 µM]. The fluorescence, % of Rose Bengal in [5] is -0.0233% [at 18.6 µM]. In addition, the fluorescence, % of fluorescein control in assay [7] is 0.0021% [at 18.6 µM]. The Potency entry in assay [9], in [12], in assay [13] and in assay [16] was “inactive” each time. In addition, the result in assay [10], in [11], in [14] and in [15] was inactive.

In the case of `CCC(C)(C)C`, the outcome in assay [1], in assay [2], in assay [3], in [4], in assay [5] and in assay [6] was inactive. Further, the result in assay [7], in assay [8], in assay [11] and in assay [14] was inactive. Further, the Potency result in assay [9], in [12], in assay [17] and in [13] was “inactive” each time.

With `O=Cc1ccccc1S(=O)(=O)O`, the compound was called inactive in [1], in [2], in assay [3], in assay [4], in [5] and in [6]. The compound was classed as inactive in assay [7], in assay [8], in assay [10], in assay [11] and in assay [15]. Also, the Potency result in [9], in assay [17], in [13] and in assay [16] was “inactive” throughout.

Take `NNC(=O)CCCCC(=O)NN`: the compound was called inactive in [1], in assay [2], in assay [3], in assay [4], in assay [5] and in assay [6]. For the same compound, the call in assay [7], in assay [8], in assay [10] and in assay [15] was inactive. The Potency entry in assay [9], in assay [17], in [13] and in assay [16] was “inactive” in each case.

In the case of `Cc1ccccc1C#N`, the compound was called inactive in assay [1], in assay [2], in assay [3], in [4], in assay [5] and in assay [6]. The call in assay [7], in assay [8], in [11], in assay [14] and in assay [15] was inactive. Moreover, the Potency result in assay [12], in assay [17], in assay [13] and in assay [16] was “inactive” in each case.

As to `N#Cc1ccccc1C#N`, the compound was called inactive in [1], in [2], in [3], in assay [4], in [5] and in assay [6]. In addition, the result in assay [7], in assay [8], in assay [11], in [14], in [18] and in assay [19] was inactive. The outcome in assay [15] and in assay [20] was inactive. Besides, the Potency result in [12], in assay [17], in [13] and in assay [16] was “inactive” each time.

As to `c1coc(Cn2cccc2)c1`, the compound was called inactive in [1], in assay [2], in assay [3], in assay [4], in [5] and in assay [6]. Moreover, the result in [7], in assay [8] and in [14] was inactive. The Potency result in assay [9], in [12], in assay [17] and in [13] was “inactive” in each case.

`CC/C=C/CCCCCCCCCCOC(C)=O`: the compound was classed as inactive in assay [1], in assay [2], in assay [3], in assay [4], in [5] and in [6]. Further, the result in assay [7], in assay [8] and in assay [11] was inactive. For the same compound, the Potency entry in assay [9], in [12], in assay [13] and in assay [16] was “inactive” in each case. In [17], the Potency is 43.3 µM (active).

In the case of `C=CCn1cc[n+](C)c1`, the result in assay [1], in [2], in assay [3], in [4], in [5] and in assay [6] was inactive. For the same compound, the compound was classed as inactive in assay [7], in assay [8], in assay [11], in assay [14] and in [15]. Also, the Potency entry in [9], in [12], in assay [17], in [13] and in assay [16] was “inactive” throughout.

Turning to `CC(C)(C)C(=O)CCc1ccc(Cl)cc1`, the call in [1], in assay [2], in assay [3], in assay [4], in assay [5] and in [6] was inactive. In addition, the compound was classed as inactive in assay [7], in [8], in assay [11], in assay [14] and in assay [15]. The Potency result in [12], in assay [17], in assay [13] and in assay [16] was “inactive” in each case.

For the compound `NC(=O)CC[C@@H](N)C(=O)O`, the outcome in assay [1], in assay [2], in assay [3], in [4], in [5] and in [6] was inactive. The compound was called inactive in assay [7], in assay [8], in assay [11], in [14] and in assay [15]. Further, the Potency entry in assay [9], in [12], in assay [17], in assay [13] and in assay [16] was “inactive” each time.

Turning to `CC(C)OCCO`, the outcome in assay [1], in [2], in assay [3], in assay [4], in assay [5] and in assay [6] was inactive. The call in [7], in assay [8] and in assay [15] was inactive. The Potency entry in assay [9], in assay [12], in [17], in assay [13] and in assay [16] was “inactive” throughout.

For `CCN1CCN(C(=O)N[C@@H](C(=O)N[C@@H]2C(=O)N3[C@@H]2SC(C)(C)[C@H]3C(=O)O)c2ccccc2)C(=O)C1=O`, the compound was classed as inactive in assay [1], in [2], in assay [3], in assay [4], in assay [5] and in assay [6]. Besides, the outcome in assay [7], in assay [8], in [11], in assay [14] and in assay [15] was inactive. Further, the Potency result in assay [12], in [17], in [13] and in assay [16] was “inactive” in each case.

In the case of `CC/C=C\CCCCCCCCCCOC(C)=O`, the call in [1], in [2], in assay [3], in assay [4], in [5] and in assay [6] was inactive. Also, the outcome in [7], in [8], in [11], in [14] and in assay [15] was inactive. The Potency entry in assay [9], in assay [12], in [17], in [13] and in [16] was “inactive” each time.

For `CCC(C)c1nccnc1OC` (centres undefined), the call in assay [1], in assay [2], in assay [3], in assay [4], in assay [5] and in assay [6] was inactive. The call in [7], in [8], in [11], in assay [14] and in assay [15] was inactive. Besides, the Potency result in assay [9], in [17] and in [16] was “inactive” each time.

For the compound `CCC(C)SSC(C)CC` (centres undefined), the result in assay [1], in [2], in [3], in assay [4], in assay [5] and in [6] was inactive. The call in [7], in [8] and in assay [14] was inactive. For the same compound, the Potency entry in [9], in assay [12], in assay [17], in [13] and in assay [16] was “inactive” throughout.

In the case of `NCC1CCC(C(=O)Oc2ccc(CCC(=O)O)cc2)CC1` (centres undefined), the outcome in assay [1], in assay [2], in assay [3], in [4], in assay [5] and in assay [6] was inactive. In addition, the call in assay [7], in assay [8], in [11], in [14] and in [15] was inactive. Further, the Potency entry in assay [12], in [17], in assay [13] and in assay [16] was “inactive” in each case.
